Assay outcomes from PubChem BioAssay.
Only some compounds are listed: those with a hit (about 8% of all), similar ones and a draw of the others.
MCF10A rerep: inducers of DNA re-replication in MCF 10A breast cells; Potency, µM (top dose mostly 46.1 µM), for the others: at the top dose activity, positive = re-replication, actives largely listed as activators; 350,000 tested, 2.9% active; MCF 10A DNA re-replication, Hoechst nuclear intensity, 48 h; note: % of control where 0% means no effect; nearly all actives have a fitted effect of over 50% in size
KB-V1 MDR tox: kills drug-selected multidrug resistant KB-V1 cells | KB-V1 MDR cells viability, CellTiter-Glo, 72 h | Potency, µM (top dose mostly 46.1 µM), usual class: cytotoxic | 400,000 tested, 3.4% active | AID 1347076; note: % is set by controls: 0 for no effect and ±100 for the full control effect; nearly all actives have a fitted effect of over 60% in size
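Cytotoxicity via CellTiter-Glo luminescence after 72 h compound exposure at 37 degrees C. Cells: drug-selected KB-V1 line, DMEM phenol-red free plus 10% FBS. Compounds tested at multiple concentrations; normalized data fitted to concentration-effect curves.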
KB-3-1 cytotox: KB-3-1 parental cell cytotoxicity; KB-3-1 viability, CellTiter-Glo ATP luminescence, 72 h; Potency, µM (titrated, usually from 46.1 µM), usual class: cytotoxic; 400,000 tested, 1.4% active; note: % is set by controls: 0 for no effect and ±100 for the full control effect; nearly all actives have a fitted effect of over 60% in size
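Multi-concentration cytotoxicity screen in KB-3-1 cells grown in DMEM lacking phenol red with 10% FBS. After 72 h at 37 °C with compound, ATP-dependent luminescence was recorded.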
HT1080 IDH1KD tx: kills HT-1080 cells with IDH1 knockdown | AID 686971 | 360,000 tested, 2% active | HT-1080 IDH1 knockdown viability, ATP luminescence, 48 h | Potency, µM (top dose mostly 46.1 µM), without a hit: at the top dose activity, negative = toxicity, most hits filed as cytotoxic;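 note: 0% = DMSO wells and -100% = cell-free medium wells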
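Using the IDH1-knockdown HT-1080 line run in the same batch and compound series as the NT line, viability after 48 h at 37 °C was determined by CellTiter-Glo luminescence and expressed as % activity.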
SW480 rereplic: DNA re-replication induction in SW480 cells | SW480 DNA re-replication, Hoechst DNA content imaging, 48 h | Potency, µM (top dose mostly 46.1 µM), for the others: at the top dose re-replication activation, usual class: activators | 340,000 tested, 1.8% active | AID 624297; note: % of control where 0% means no effect; nearly all actives have a fitted effect of over 55% in size
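Per well, 250 cells were exposed to pinned compound for 48 hr. Nuclear DNA was visualised with Hoechst (40 min, 37 C) and total object intensity recorded by fluorescence scanning.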
HT1080NT lethal: kills 2HG-producing HT-1080-NT fibrosarcoma cells. 360,000 tested, 1.6% active. Potency, µM (series often up to 46.1 µM), for inactives: at the top dose activity, negative = less viability, hits mostly cytotoxic. AID 686970. HT-1080-NT fibrosarcoma viability, CellTiter-Glo ATP luminescence, 48 h;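 note: NT is the 2HG producing partner of a matched IDH1 knockdown line; 0% = DMSO-treated cells and -100% = media-only wells without cells; nearly all actives have a fitted effect of over 55% in size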
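Toxicity toward the 2HG-producing NT line was scored as %Activity, normalised to DMSO and no-cell wells, from CellTiter-Glo luminescence after 48 hours' treatment.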
An asterisk follows results filed as active; i = inactive; ? = inconclusive; / = no result shown. Calls come from the whole dose curve; as a rule, active = well fitted curve in the direction sought with a large enough effect; inconclusive = small, poorly fitted or top-dose-only effect, or another doubt; inactive = no such curve, though single readings can be large; an effect the other way counts as inactive or inconclusive. Potency is the fitted concentration of half-maximal effect.

SMILES | MCF10A rerep | KB-V1 MDR tox | KB-3-1 cytotox | HT1080 IDH1KD tx | SW480 rereplic | HT1080NT lethal
O=C(CCS(=O)(=O)c1ccccc1)Nc1ncc([N+](=O)[O-])s1 | 4.6µM* | ? | ? | 16µM* | 7.3µM* | 21µM*
CCc1ccc(C(=O)c2cn(CC(=O)Nc3ccc(OC)c(Cl)c3)c3nc(C)ccc3c2=O)cc1 | / | ? | i | / | / | /
C[C@@H](O)CNC(=O)c1[nH]cnc1C(=O)Nc1ccc(CNC(=O)OC(C)(C)C)cc1 | / | i | i | -7% | / | -7%
Cc1ccc2nc(-c3ccc(NC(=O)CN4CCN(c5ccccn5)CC4)cc3)sc2c1 | 13µM* | i | i | -8% | ? | -11%
O=C(NN1C(=O)/C(=C/C=C/c2ccccc2)SC1=S)c1ccncc1 | 18µM* | i | i | -7% | -2% | -9%
Cc1cc(O)c(C(c2ccccc2Cl)N2CCN(c3ccccc3)CC2)c(=O)n1Cc1ccco1 (stereo not drawn) | / | i | i | / | / | /
O=C(NCCc1ccccc1)c1ccc(CSc2nc3ccncc3n2Cc2ccc(F)cc2)cc1 | / | i | i | / | / | /
COc1ccc(Cc2noc(CN3CCC(c4ccncc4)CC3)n2)cc1OC | 0% | 18µM* | ? | ? | -2% | -27%
Cc1ccc(-c2nnc(SCC(=O)Nc3ccccc3N3CCOCC3)o2)cc1 | 7% | 13µM* | i | 28% | -2% | 9%
COc1ccc(C2CC(c3ccccc3)=NN2C(=O)COC(=O)c2ccc(S(C)(=O)=O)cc2)cc1 (stereo not drawn) | 2% | ? | i | -2% | 1% | -3%
COc1ccccc1N1CCN(C(=O)C2CCN(C(=O)c3ccccc3C)CC2)CC1 | 13% | / | / | 0% | -2% | 2%
Cc1ccc(-c2cc(C(=O)Oc3ccc(C#N)cc3)no2)cc1 | / | i | i | / | / | /
O=C(NCc1ccc2c(c1)CCN2C(=O)c1ccccc1)c1ccco1 | / | i | i | / | / | /
COc1cc(CN2CCCC(CO)(Cc3cccc(Cl)c3)C2)cc2c1OCO2 (stereo not drawn) | 18% | i | i | 16µM* | 0% | ?
COc1cccc(CNCCSc2nnnn2-c2ccccc2)c1OC | / | i | i | / | / | /
CC(=O)c1ccccc1NS(=O)(=O)c1c(C)nn(-c2ccccc2)c1C | 15% | 9.2µM* | i | -17% | -7% | -10%
Cc1cc(C)cc(OC(=O)c2snnc2C)c1 | / | i | i | / | / | /
COc1ccc2nc(C)cc(NCc3ccc(F)cc3)c2c1 | 18µM* | i | i | 16µM* | ? | ?
CN(C)c1ccc(/C=C/c2cc[n+](C)c3ccc4ccccc4c23)cc1 | / | ? | 0.92µM* | / | / | /
O=C(NCC1CCOCC1)c1ccc2nc(Cc3cccc(Cl)c3)oc2c1 | 9% | i | i | -19% | 0% | -14%
Cc1ccc(CCNC(=O)c2cccc(Nc3nc4ccccc4nc3-n3nc(C)cc3C)c2)cc1 | / | i | i | / | / | /
Cc1cccc[n+]1CC(=O)/C=C1\N(C)c2ccccc2C1(C)C | ? | i | 4.1µM* | ? | -4% | -13%
CC(CNS(=O)(=O)c1ccccc1)(c1ccccc1)N1CCCCC1 (stereo not drawn) | -1% | ? | i | 9% | 2.6µM* | 0%
CCn1c(CCC(=O)Nc2nc3c(s2)CCCC3)nc2cc(S(=O)(=O)N(C)C)ccc21 | 0% | 23µM* | i | -2% | -4% | -7%
CC(=C/c1ccccc1)/C=N/NC(=O)c1cccs1 | 13% | ? | i | -22% | -5% | -17%
SMILES | MCF10A rerep | KB-V1 MDR tox | KB-3-1 cytotox | HT1080 IDH1KD tx | SW480 rereplic | HT1080NT lethal
CC1CCC(NC(=O)c2ccc3c(c2)N(Cc2ccccc2F)C(=O)c2ccccc2S3)CC1 (stereo not drawn) | / | i | i | / | / | /
Cc1ccc(S(=O)(=O)/N=C2/C=C(C3C(=O)CC(C)(C)CC3=O)C(=O)c3ccccc32)cc1 | ? | 16µM* | i | ? | ? | -14%
Cc1ccc(N(C(=O)c2csnn2)C(C(=O)NC(C)(C)C)c2ccncc2)cc1 (stereo not drawn) | 9.2µM* | i | i | -1% | 18µM* | -8%
NC(=O)c1ccccc1NC(=O)CCc1ccccc1 | 4% | i | i | 5% | -9% | 7%
COc1cc(CNCCN2CCOCC2)ccc1OCc1ccc(Cl)cc1Cl | ? | ? | ? | 21µM* | ? | 26µM*
CCN1CCc2c(sc(NC(=O)Nc3ccc(Cl)c(Cl)c3)c2C(N)=O)C1 | 9.2µM* | i | i | -4% | 15µM* | -6%
COc1coc(/C=C/C(=O)O)cc1=O | -1% | i | i | 17% | 1.5µM* | 18%
COc1ccc(OCc2nc3c4c(-c5ccc(OC)cc5)c(-c5ccc(OC)cc5)oc4ncn3n2)cc1 | / | i | i | / | / | /
